Results: PubChem BioAssay AID1159580 (chemical genetic matrix, 2015)
Where “and” joins values, the source holds several entries; their conditions need not be identical. Identical values can stand only once. In all, about 5,500 compounds went through this assay and about 2,000 (36%) were called active. Another 18% or so got no clear call; they are omitted. No stated cut-off is given here; in the data, active means normalized growth mostly below about 0.91 (no sharp cut-off); inconclusive means no clear call, values can overlap the other calls; inactive means mostly above about 0.92. This is one part of the list.

Assay: chemical genetic growth profiling, strain panel (AID 1159580);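 further: tested at 20 µM; growth read once vehicle control cultures reached saturation at 30 °C; 1 = growth at the plate median or of vehicle wells; lower values mean less growth of the strain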
Settings: S. cerevisiae deletion strains, growth OD

Measured: normalized growth

C[C@@H]1CC2C3C[C@H](F)C4=CC(=O)C=C[C@]4(C)[C@@]3(F)[C@@H](O)C[C@]2(C)[C@@]1(O)C(=O)COC(=O)C(C)(C)C (some centres not stated)
inactive: locus YAL021C, strain ccr4, active compounds read low 0.995 | locus YAL026C, strain drs2, active compounds read low 1 | locus YAL030W, strain snc1, active compounds read low 0.98 | locus YBL061C, strain skt5, active compounds read low 0.994 | locus YBR009C, strain hhf1, active compounds read low 0.972 | locus YBR021W, strain FUR4, active compounds read low 1.01 | locus YBR023C, strain chs3, active compounds read low 0.983 | locus YBR171W, strain sec66, active compounds read low 0.998 | locus YBR229C, strain ROT2, active compounds read low 1 | locus YBR231C, strain swc5, active compounds read low 0.98 | locus YBR279W, strain paf1, active compounds read low 0.986 | locus YCL011C, strain gbp2, active compounds read low 1.01 | locus YCL016C, strain dcc1, active compounds read low 0.995 | locus YCL029C, strain bik1, active compounds read low 0.992 | locus YCL069W, strain vba3, active compounds read low 1 | locus YCR088W, strain abp1, active compounds read low 1.01 | locus YDL005C, strain med2, active compounds read low 1 | locus YDL035C, strain GPR1, active compounds read low 0.982 | locus YDL040C, strain nat1, active compounds read low 0.985 | locus YDL074C, strain BRE1, active compounds read low 1 | locus YDL101C, strain DUN1, active compounds read low 1.01 | locus YDL134C, strain PPH21, active compounds read low 0.98 | locus YDL185W, strain tfp1, active compounds read low 1 | locus YDL192W, strain arf1, active compounds read low 1.01 | locus YDR001C, strain nth1, active compounds read low 0.998 | locus YDR069C, strain doa4, active compounds read low 0.991 | locus YDR101C, strain arx1, active compounds read low 0.97 | locus YDR137W, strain rgp1, active compounds read low 1 | locus YDR150W, strain NUM1, active compounds read low 0.999 | locus YDR159W, strain sac3, active compounds read low 0.991 | locus YDR162C, strain NBP2, active compounds read low 0.987 | locus YDR195W, strain ref2 0.911 | locus YDR297W, strain sur2, active compounds read low 0.993 | locus YDR318W, strain mcm21, active compounds read low 1.01 | locus YDR334W, strain swr1, active compounds read low 1 | locus YDR335W, strain msn5, active compounds read low 0.995 | locus YDR388W, active compounds read low 1.01 | locus YDR392W, strain spt3, active compounds read low 1 | locus YDR502C, strain sam2, active compounds read low 1 | locus YEL003W, strain gim4, active compounds read low 1 | locus YEL037C, strain rad23, active compounds read low 0.994 | locus YEL061C, strain CIN8 (second series), active compounds read low 1.01 | locus YEL061C, strain CIN8, active compounds read low 1 | locus YER015W, strain faa2, active compounds read low 0.996 | locus YER016W, strain bim1, active compounds read low 0.99 | locus YER110C, active compounds read low 1.02 | locus YER111C, strain swi4, active compounds read low 0.999 | locus YER155C, strain BEM2 (second series), active compounds read low 0.991 | locus YER155C, strain BEM2, active compounds read low 1.01 | locus YER167W, strain BCK2, active compounds read low 0.997 | locus YFR010W, strain ubp6, active compounds read low 0.997 | locus YGL078C, strain dbp3, active compounds read low 1.01 | locus YGL086W, strain mad1, active compounds read low 0.983 | locus YGL167C, strain pmr1, active compounds read low 0.989 | locus YGL173C, strain kem1, active compounds read low 0.994 | locus YGL227W, strain vid30, active compounds read low 1.01 | locus YGL240W, strain doc1, active compounds read low 0.971 | locus YGL248W, strain PDE1, active compounds read low 1.01 | locus YGL253W, strain hxk2, active compounds read low 1.01 | locus YGR135W, strain pre9, active compounds read low 1.05 | locus YGR252W, strain gcn5, active compounds read low 1.06 | locus YHR013C, strain ard1, active compounds read low 0.965 | locus YHR027C, strain rpn1, active compounds read low 0.998 | locus YHR030C, strain SLT2, active compounds read low 1 and 0.992 | locus YHR079C, strain IRE1 (second series), active compounds read low 1 | locus YHR079C, strain IRE1, active compounds read low 0.972 | locus YHR094C, strain hxt1, active compounds read low 1.01 | locus YHR129C, strain ARP1, active compounds read low 1.01 | locus YHR142W, strain chs7, active compounds read low 1.01 | locus YHR200W, strain rpn10, active compounds read low 1 | locus YIL066C, strain RNR3, active compounds read low 0.997 | locus YIL073C, strain SPO22, active compounds read low 0.995 | locus YIL125W, strain kgd1, active compounds read low 1 | locus YIR030C, strain dcg1, active compounds read low 1 | locus YJL092W, strain hpr5, active compounds read low 1 | locus YJL095W, strain BCK1 (second series), active compounds read low 0.989 | locus YJL095W, strain BCK1, active compounds read low 1.03 and 0.963 | locus YJL115W, strain asf1, active compounds read low 0.993 | locus YJL129C, strain trk1, active compounds read low 1 | locus YJL134W, strain LCB3, active compounds read low 1 | locus YJL154C, strain vps35, active compounds read low 0.997 | locus YJL164C, strain tpk1, active compounds read low 0.989 | locus YJL166W, strain qcr8, active compounds read low 0.966 | locus YJL168C, strain set2, active compounds read low 1.01 | locus YJL187C, strain SWE1 (second series), active compounds read low 1 | locus YJR043C, strain POL32, active compounds read low 0.983 | locus YJR066W, strain TOR1, active compounds read low 0.944
